This passage reports outcome and Potency results from PubChem BioAssay (NCATS).

The nature of experiment [1]: AP1 Signaling Pathway (AID 357; active = well fitted curve in either direction with a large enough effect, not every such curve was filed as active;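 also: ME-180 reporter cells stimulated with EGF at its EC50 level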). A digest of the protocol: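 Read-out was the 460nm/530nm emission ratio (excitation 405nm) after CCF4 loading for 2.5 hours at room temperature. Cells carried an AP-1-driven beta-lactamase reporter, were stimulated with EC50 EGF plus compound for 5 hours, and AC50 values came from titrations.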
In experiment [2] the target is Cytochrome P450 1A2 (Homo sapiens) (UniProt P05177). The experiment is described as follows: p450-cyp1a2 (AID 410; calls by dose curve). A digest of the protocol: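 20nM CYP1A2 with 100uM Luciferin-ME (at Km) in 100mM KPO4; compound preincubated 10 min, NADPH regeneration added, 60 min at room temperature. Luciferin quantified by luminescence after detection reagent; normalized to 57 uM furafylline.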

The nature of experiment [3]: Stat Signaling Pathway (AID 446; active = well fitted curve in either direction with a large enough effect, not every such curve was filed as active;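 also: ME-180 cervical cancer cells given 40 pM IL-6 alongside compound; SIE-controlled beta-lactamase reporter measured as 460/530 nm FRET emission ratio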). A digest of the protocol: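 ME-180 cells carrying a SIE-driven beta-lactamase reporter are stimulated with 40 pM IL-6 for 5 h at 37C in the presence of compound. The 460/530 nm FRET substrate ratio is read after 2.5 h at RT. Data are normalised to 300 pM IL-6 and to 125 nM JAK inhibitor controls.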
The target of experiment [4] is Glucocorticoid receptor (Homo sapiens) (UniProt P04150). The experiment is described as follows: GR-GFP Redistribution (AID 450;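 active = compounds whose dose series gives a full or clear partial fitted curve of increased nuclear translocation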; also: potency is read from the fitted curve at half-maximal effect). Particulars: U2OS GR-GFP nuclear translocation, laser cytometry, 2 h.
Chain of Glucocorticoid receptor (Homo sapiens) (P04150 whole entry, looked up): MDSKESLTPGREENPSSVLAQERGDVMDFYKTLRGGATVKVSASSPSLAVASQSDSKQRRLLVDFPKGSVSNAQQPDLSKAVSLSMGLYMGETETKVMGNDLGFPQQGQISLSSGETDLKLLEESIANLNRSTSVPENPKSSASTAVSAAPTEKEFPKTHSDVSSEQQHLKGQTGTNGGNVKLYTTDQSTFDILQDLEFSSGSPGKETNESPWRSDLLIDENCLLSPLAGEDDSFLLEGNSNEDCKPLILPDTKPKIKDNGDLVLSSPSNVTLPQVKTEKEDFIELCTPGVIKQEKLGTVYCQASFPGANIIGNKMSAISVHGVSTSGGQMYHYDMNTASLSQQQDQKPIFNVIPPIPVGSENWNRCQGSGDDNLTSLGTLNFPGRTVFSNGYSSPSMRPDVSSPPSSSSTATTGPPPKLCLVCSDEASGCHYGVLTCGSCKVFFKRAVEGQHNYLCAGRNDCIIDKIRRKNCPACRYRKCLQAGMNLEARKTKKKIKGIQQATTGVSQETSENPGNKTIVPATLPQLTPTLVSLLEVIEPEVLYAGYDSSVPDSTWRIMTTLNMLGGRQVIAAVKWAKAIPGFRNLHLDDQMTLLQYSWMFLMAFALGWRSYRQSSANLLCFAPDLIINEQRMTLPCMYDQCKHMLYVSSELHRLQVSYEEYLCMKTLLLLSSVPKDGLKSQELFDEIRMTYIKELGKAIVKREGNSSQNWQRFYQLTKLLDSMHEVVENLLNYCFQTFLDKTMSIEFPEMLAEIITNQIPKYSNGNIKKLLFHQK
Experiment [5] shares this target. The experiment is described as follows: GR-EFC Redistribution (AID 451; calls by dose curve; also: potency is read from the fitted curve at half-maximal effect). As to conditions: CHO-K1 GR-EFC translocation, beta-gal luminescence, 2 h. Summed up:
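Translocation of GR-ED fusion to nuclear EA restores b-gal, read by luminescence after 1 h room-temperature detection. Engineered CHO-K1 biosensor cells, 1,000/well, exposed 2 h at 37 C to titrations up to 46 uM final.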

Experiment [6] addresses 3',5'-cyclic-AMP phosphodiesterase 4B (Homo sapiens) (UniProt Q07343). The experiment is described as follows: qHTS Assay for Inhibitors of PDE-IV (AID 607; active = well fitted activation curve with a large enough effect in the main read-out, with a control signal flat, not every such curve was filed as active). Summed up:
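HEK293 ACTOne cells with CNG channel (1000/well), endogenous PDE4; membrane potential dye, compounds up to 22.9 uM final. Fluorescence Ex 535/Em 590; RO 20-1724 (100 uM final) as reference.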
For orientation: qHTS replaces the single test concentration by a dilution series.

Experiment [7] concerns the target Guanine nucleotide-binding protein G(i) subunit alpha-1 (Homo sapiens) (UniProt P63096). The experiment is described as follows: qHTS Assay for Inhibitors of RGS12 GoLoco Motif Activity (Green Fluorophore) (AID 879).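 Also: negative values mean loss of peptide binding seen as reduced polarization.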 Summed up:
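Fluorescence polarization assay: 50 nM Gαi1 with 10 nM FITC-labeled RGS12 GoLoco peptide in 10 mM Tris pH 7.5, 150 mM NaCl, 0.1 mM GDP, 0.05% NP40, 10 min at room temperature with compound.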

Experiment [8] deals with Cytochrome P450 3A4 (Homo sapiens) (UniProt P08684). The experiment is described as follows: qHTS Assay for Inhibitors and Substrates of Cytochrome P450 3A4 (AID 884). Also: nearly all actives have a fitted effect of over 50% in size. Also: potency is read from the fitted curve at half-maximal effect. Summed up:
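20 nM human CYP3A4 with 25 uM Luciferin-PPXE (at KM) in 200 mM KPO4, preincubated 10 min with compound; NADPH regeneration started a 60 min RT reaction. Luciferin detected by luminescence, normalized to 57 uM ketoconazole as full inhibition.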

For experiment [9] the target is unchanged. The experiment is described as follows: qHTS Assay for Activators of Cytochrome P450 3A4 (AID 885). Also: nearly all actives have a fitted effect of over 65% in size. Summed up:
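Human CYP3A4 (20 nM) with Luciferin-PPXE at 25 uM (its KM) in 200 mM KPO4; 10 min compound preincubation, then NADPH regeneration and 60 min reaction at RT. Luciferin read by luminescence; normalized to 57 uM ketoconazole full inhibition.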

For experiment [10], the target named is Cytochrome P450 2D6 (Homo sapiens) (UniProt P10635). In words: qHTS Assay for Inhibitors and Substrates of Cytochrome P450 2D6 (AID 891). Also: potency is read from the fitted curve at half-maximal effect; nearly all actives have a fitted effect of over 60% in size. Summed up: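 Human CYP2D6 (5 nM) with 30 uM Luciferin-ME EGE (at Km) in 100 mM KPO4, compound preincubated 10 min, then NADPH regeneration system for 60 min at room temperature. Luciferin read by luminescence; normalized to 1.43 uM quinidine.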
Chain of Cytochrome P450 2D6 (Homo sapiens) (P10635 whole entry, looked up): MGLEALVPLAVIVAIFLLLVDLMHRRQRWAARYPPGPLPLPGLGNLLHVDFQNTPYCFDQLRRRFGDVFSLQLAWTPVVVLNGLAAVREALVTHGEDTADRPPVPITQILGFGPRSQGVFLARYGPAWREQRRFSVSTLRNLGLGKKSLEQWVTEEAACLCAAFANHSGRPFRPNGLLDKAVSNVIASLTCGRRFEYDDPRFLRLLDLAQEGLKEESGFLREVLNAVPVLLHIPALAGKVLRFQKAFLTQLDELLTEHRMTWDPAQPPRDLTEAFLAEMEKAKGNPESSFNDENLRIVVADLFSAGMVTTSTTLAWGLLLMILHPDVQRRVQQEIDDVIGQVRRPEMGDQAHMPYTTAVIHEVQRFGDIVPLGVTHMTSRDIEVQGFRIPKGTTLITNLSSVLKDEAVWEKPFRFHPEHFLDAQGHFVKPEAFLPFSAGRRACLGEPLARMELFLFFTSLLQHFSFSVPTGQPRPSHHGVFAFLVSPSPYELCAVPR

Experiment [11] addresses Pyruvate kinase (Leishmania mexicana) (UniProt Q27686). The experiment is described as follows: qHTS Validation Assay for Inhibitors of Leishmania Mexicana Pyruvate Kinase (AID 945). A digest of the protocol: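 Eight-point qHTS titrations in triplicate, data normalized to DMSO neutral control. Reaction: 0.2 nM LmPYK E451W mutant, 0.5 mM PEP, 0.1 mM ADP, 7 mM MgCl2, pH 7.2, one hour at room temperature; luminescent ATP detection.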

For experiment [12], the target named is Alpha-galactosidase (Coffea arabica) (UniProt Q42656). The experiment is described as follows: Counterscreen for Glucocerebrosidase Inhibitors: qHTS Assay for Coffee Bean alpha-Galactosidase at pH 4.5 (AID 957). Also: series mostly up to about 77 µM. A digest of the protocol: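 Coffee bean enzyme (2 nM) with 80 uM 4-methylumbelliferyl alpha-D-galactopyranoside in 50 mM citric acid, 0.005% Tween-20, pH 4.5, 20 min at room temperature; compounds 0.7 nM–77 uM. Stopped at pH 10, fluorescence 365/440 nm; AC50 from Hill fits.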
Chain of Alpha-galactosidase (Coffea arabica) (Q42656 whole entry, looked up): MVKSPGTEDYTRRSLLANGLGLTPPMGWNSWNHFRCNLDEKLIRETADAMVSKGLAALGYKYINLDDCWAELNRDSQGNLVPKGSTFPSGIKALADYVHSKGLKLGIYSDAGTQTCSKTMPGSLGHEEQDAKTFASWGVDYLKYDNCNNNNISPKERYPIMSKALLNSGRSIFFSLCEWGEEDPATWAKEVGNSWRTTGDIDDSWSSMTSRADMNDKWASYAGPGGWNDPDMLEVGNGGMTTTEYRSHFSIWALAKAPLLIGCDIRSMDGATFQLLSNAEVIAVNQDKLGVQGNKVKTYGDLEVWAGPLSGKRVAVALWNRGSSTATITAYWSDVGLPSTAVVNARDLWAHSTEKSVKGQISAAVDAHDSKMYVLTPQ
(In general: The purpose of a counterscreen is to sort out artefacts and off-target activity.)

For experiment [13], the target named is Alpha-galactosidase A (Homo sapiens) (UniProt P06280). In words: Counterscreen for Glucocerebrosidase Inhibitors: qHTS Assay for Human alpha-Galactosidase at pH 4.5 (AID 992). Summed up:
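Human enzyme (2 nM) with 80 uM 4-methylumbelliferyl alpha-D-galactopyranoside in 50 mM citric acid, 0.005% Tween-20, pH 4.5, 20 min at room temperature. Compounds 0.7 nM–77 uM; fluorescence Ex 365/Em 440 after pH 10 stop; AC50 from Hill fits.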

In experiment [14] the target is DNA dC->dU-editing enzyme APOBEC-3G (Homo sapiens) (UniProt Q9HC16). The experiment is described as follows: qHTS for inhibitors of Vif-A3G interactions: Validation (AID 588379). Summed up: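 HeLa cells stably expressing Vif and A3G-eYFP, 700 cells/well, incubated overnight at 37 deg C, then exposed to compound overnight at 37 deg C. Inhibition of Vif-mediated degradation read as increased yellow fluorescence (Ex 488/Em 500-530) by laser-scanning cytometry.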
Chain of DNA dC->dU-editing enzyme APOBEC-3G (Homo sapiens) (Q9HC16 whole entry, looked up): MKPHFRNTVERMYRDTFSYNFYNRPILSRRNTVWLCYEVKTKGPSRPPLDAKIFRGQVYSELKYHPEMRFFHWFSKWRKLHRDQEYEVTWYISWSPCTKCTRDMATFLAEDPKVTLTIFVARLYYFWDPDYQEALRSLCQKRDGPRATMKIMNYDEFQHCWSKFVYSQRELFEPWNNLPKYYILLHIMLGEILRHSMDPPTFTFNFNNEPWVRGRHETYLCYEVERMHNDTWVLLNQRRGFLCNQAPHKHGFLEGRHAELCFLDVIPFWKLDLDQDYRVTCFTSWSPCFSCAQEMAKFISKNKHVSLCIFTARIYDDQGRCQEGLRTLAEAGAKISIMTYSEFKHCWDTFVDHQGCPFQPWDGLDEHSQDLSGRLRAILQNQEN

Experiment [15] relates to Zika virus NS2B-NS3 protease. In words: Primary screen GU AMC qHTS for Zika virus inhibitors (AID 1347154). Also: nearly all actives have a fitted effect of over 70% in size. A digest of the protocol:
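Fluorogenic AMC-substrate cleavage by noncovalent NS2B-NS3 protease complex (25 nM, pH 8.0 Tris buffer with Tween 20) followed for 15 minutes at room temperature (~20% conversion). Percent inhibition from ex340/em450 signal change, fitted by 4-parameter Hill equation.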

In experiment [16] the target is Mitogen-activated protein kinase 10 (Mus musculus) (UniProt Q61831). The experiment is described as follows: JNK3 AlphaScreen Assay (AID 530; active = well fitted curve in either direction with a large enough effect, not every such curve was filed as active;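 also: kinase came from lysate of stimulated human HepG2 cells; signal reports phosphorylation of biotinylated GST-cJun 1-79 at Ser73 with 10 µM ATP; series mostly up to about 57 µM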). A digest of the protocol:
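Compound titrations were preincubated 15 minutes at room temperature with substrate, antibody and pre-activated JNK3-containing HepG2 lysate. Reactions were started with 10 uM ATP and stopped with EDTA-containing bead buffer for AlphaScreen detection.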

Values joined by “and” are separate entries in the source; they are usually repeats but may differ in a detail not shown here. Identical values can stand only once. A number with no mark means an inactive call. Inconclusive results are not listed. Active and inactive are the calls of the source. Unless noted, calls follow the shape of the dose curve; as a rule, active = well fitted curve in the direction sought with a large enough effect; inconclusive = small, poorly fitted or top-dose-only effect, or another doubt; inactive = no such curve, though single readings can be large; an effect the other way counts as inactive or inconclusive. Some results are limits rather than exact numbers.

Chain of 3',5'-cyclic-AMP phosphodiesterase 4B (Homo sapiens) (Q07343 whole entry, looked up): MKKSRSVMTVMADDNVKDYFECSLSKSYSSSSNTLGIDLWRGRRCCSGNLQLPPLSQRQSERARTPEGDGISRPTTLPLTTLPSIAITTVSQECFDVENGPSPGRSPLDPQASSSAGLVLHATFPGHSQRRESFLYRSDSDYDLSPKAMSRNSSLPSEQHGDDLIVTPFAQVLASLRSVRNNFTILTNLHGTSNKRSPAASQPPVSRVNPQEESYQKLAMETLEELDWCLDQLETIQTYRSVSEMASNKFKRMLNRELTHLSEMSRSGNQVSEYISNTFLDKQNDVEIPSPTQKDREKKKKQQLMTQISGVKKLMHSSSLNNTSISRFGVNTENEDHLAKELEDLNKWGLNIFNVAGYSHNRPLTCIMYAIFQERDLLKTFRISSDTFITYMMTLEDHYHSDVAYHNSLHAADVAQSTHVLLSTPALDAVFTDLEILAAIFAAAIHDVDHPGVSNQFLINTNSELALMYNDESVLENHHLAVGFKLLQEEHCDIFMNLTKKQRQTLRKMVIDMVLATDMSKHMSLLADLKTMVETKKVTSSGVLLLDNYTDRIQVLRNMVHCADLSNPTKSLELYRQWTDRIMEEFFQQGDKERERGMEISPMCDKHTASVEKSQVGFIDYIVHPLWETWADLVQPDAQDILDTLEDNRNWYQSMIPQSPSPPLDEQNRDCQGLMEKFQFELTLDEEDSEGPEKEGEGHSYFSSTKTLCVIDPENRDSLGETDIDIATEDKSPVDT
Chain of Cytochrome P450 3A4 (Homo sapiens) (P08684 whole entry, looked up): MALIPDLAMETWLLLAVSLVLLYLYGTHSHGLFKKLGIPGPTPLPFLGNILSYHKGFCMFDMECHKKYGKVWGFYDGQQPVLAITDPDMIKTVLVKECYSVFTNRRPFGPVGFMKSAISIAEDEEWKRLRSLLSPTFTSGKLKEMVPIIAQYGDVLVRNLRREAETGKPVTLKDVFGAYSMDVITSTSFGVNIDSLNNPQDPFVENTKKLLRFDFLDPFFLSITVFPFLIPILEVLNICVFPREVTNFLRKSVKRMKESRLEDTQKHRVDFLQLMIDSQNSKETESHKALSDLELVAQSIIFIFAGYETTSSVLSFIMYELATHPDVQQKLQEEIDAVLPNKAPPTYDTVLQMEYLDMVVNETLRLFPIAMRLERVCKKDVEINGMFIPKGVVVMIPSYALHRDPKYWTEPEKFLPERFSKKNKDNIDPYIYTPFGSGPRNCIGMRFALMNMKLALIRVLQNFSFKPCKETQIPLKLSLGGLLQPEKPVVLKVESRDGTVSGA
Chain of Guanine nucleotide-binding protein G(i) subunit alpha-1 (Homo sapiens) (P63096 whole entry, looked up): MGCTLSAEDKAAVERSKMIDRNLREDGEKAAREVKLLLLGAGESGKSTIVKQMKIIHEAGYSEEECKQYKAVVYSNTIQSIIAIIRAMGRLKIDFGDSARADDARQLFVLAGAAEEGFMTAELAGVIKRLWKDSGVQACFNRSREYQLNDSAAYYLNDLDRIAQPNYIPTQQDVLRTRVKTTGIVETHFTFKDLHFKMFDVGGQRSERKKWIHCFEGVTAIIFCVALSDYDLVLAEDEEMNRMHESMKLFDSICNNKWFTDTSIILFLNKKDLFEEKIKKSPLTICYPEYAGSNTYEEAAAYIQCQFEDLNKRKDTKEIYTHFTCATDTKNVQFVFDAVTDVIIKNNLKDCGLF
Chain of Pyruvate kinase (Leishmania mexicana) (Q27686 2-499 E452W): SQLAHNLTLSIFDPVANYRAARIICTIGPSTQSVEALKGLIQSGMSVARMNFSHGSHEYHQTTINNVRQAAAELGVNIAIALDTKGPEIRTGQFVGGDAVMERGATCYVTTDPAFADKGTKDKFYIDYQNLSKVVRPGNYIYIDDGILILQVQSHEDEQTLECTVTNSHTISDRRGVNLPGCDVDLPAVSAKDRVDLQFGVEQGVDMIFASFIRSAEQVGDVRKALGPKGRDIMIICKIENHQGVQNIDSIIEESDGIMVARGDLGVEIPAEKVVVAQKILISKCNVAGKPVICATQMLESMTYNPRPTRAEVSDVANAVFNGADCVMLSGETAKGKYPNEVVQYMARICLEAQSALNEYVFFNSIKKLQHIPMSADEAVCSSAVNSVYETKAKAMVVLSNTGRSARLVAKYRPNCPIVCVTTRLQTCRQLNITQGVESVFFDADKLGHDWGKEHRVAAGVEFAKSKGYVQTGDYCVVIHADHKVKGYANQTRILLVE
Chain of Alpha-galactosidase A (Homo sapiens) (P06280 whole entry, looked up): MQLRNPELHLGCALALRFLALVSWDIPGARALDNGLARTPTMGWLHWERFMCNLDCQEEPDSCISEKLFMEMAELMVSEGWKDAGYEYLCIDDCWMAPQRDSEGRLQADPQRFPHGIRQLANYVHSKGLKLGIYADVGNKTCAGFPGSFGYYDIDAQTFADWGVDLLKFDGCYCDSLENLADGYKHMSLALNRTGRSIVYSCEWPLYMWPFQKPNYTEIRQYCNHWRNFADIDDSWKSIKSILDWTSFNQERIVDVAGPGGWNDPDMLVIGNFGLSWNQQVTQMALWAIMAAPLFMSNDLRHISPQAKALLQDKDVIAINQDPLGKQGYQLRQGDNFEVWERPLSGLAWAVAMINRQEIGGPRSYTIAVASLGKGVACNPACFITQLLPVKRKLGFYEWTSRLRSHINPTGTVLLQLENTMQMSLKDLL

As to `O=C(Cc1ccc(Cl)c(Cl)c1)N1CCCC[C@H]1CN1CCCC1`, the result in experiment [1], in [3], in [7], in experiment [11], in [12] and in experiment [13] was inactive. Also, the Potency entry in experiment [2], in [6], in experiment [9], in [14] and in [15] was “inactive” throughout. In addition, the Potency in [4] is more than 46 µM; in experiment [5], more than 46 µM; in [8], 7.94 µM (active); in experiment [10], 7.94 µM (active) and 2.51 µM (active).

As for `O=C(CCCN1CCC2(CC1)C(=O)N(Cc1cccc(F)c1)CN2c1ccccc1)c1ccc(F)cc1`, the Potency is more than 46 µM in experiment [4], more than 46 µM in [5] and 3.16 µM (active) in experiment [10]. Moreover, the Potency entry in experiment [9], in [14] and in experiment [15] was “inactive” throughout.

In the case of `CN(C)c1ccc(/C=C2\CCCN=C2c2cccnc2)cc1`, the Potency result in experiment [9] and in experiment [15] was “inactive” throughout.

Take `C[C@@H](N)Cn1ccc2cc(F)c(Cl)cc21`: the Potency in experiment [4] and in experiment [5] was more than 46 µM each time. For the same compound, the compound was classed as inactive in experiment [16]. Besides, the Potency entry in experiment [6], in experiment [9], in experiment [14] and in experiment [15] was “inactive” throughout.

As to `COc1ccc(C[C@H]2NC[C@H](O)[C@@H]2OC(C)=O)cc1`, the Potency is more than 46 µM in experiment [4], more than 46 µM in [5] and 7.94 µM (active) in experiment [10]. For the same compound, the Potency entry in experiment [6], in [14] and in [15] was “inactive” throughout.

For the compound `Cc1ncc(C[n+]2csc(CCO)c2C)c(=O)[nH]1`, in [15], the Potency result was “inactive”.

Regarding `CN1[C@@H]2CC[C@H]1CC(OC(=O)N1Cc3ccccc3NC1=O)C2` (some centres undefined), the Potency entry in experiment [8] and in experiment [15] was “inactive” throughout.
